Measurements reported in PubChem BioAssay AID1159580 (chemical genetic matrix, 2015).
Screen size: about 5,500 compounds; about 2,000 (36%) were called active. Inconclusive results (about 18%) are left out. No stated cut-off is given here; in the data, active means normalized growth mostly below about 0.91 (no sharp cut-off); inconclusive means no clear call, values can overlap the other calls; inactive means mostly above about 0.92. Some of the results follow.

Test: chemical genetic growth profiling, strain panel (AID 1159580);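 further: tested at 20 µM; growth read once vehicle control cultures reached saturation at 30 °C; 1 = growth at the plate median or of vehicle wells; lower values mean less growth of the strain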
Conditions: growth OD

Measured: normalized growth

O=C1CC(c2ccc(O)cc2)Oc2ccccc21 (stereo unspecified)
inactive: S. cerevisiae deletion strains, locus YBR021W, strain FUR4, hits give low values 0.896 | S. cerevisiae deletion strains, locus YBR229C, strain ROT2, hits give low values 0.918 | S. cerevisiae deletion strains, locus YDL185W, strain tfp1, hits give low values 0.907 | S. cerevisiae deletion strains, locus YDR150W, strain NUM1, hits give low values 0.919 | S. cerevisiae deletion strains, locus YGL078C, strain dbp3, hits give low values 0.944 | S. cerevisiae deletion strains, locus YHR200W, strain rpn10, hits give low values 0.924 | S. cerevisiae deletion strains, locus YIL073C, strain SPO22, hits give low values 0.786 | S. cerevisiae deletion strains, locus YIL125W, strain kgd1, hits give low values 0.94 | S. cerevisiae deletion strains, locus YKL009W, strain mrt4, hits give low values 0.976 | S. cerevisiae deletion strains, locus YLR102C, strain apc9, hits give low values 0.928 | S. cerevisiae deletion strains, locus YLR371W, strain rom2, hits give low values 0.927 | S. cerevisiae deletion strains, locus YNL128W, strain TEP1, hits give low values 0.923 | S. cerevisiae deletion strains, locus YNR052C, strain pop2, hits give low values 0.92 | S. cerevisiae deletion strains, locus YOL012C, strain htz1 0.38 | S. cerevisiae deletion strains, locus YOR061W, strain CKA2, hits give low values 0.931 | S. cerevisiae deletion strains, locus YOR069W, strain VPS5, hits give low values 0.946 | S. cerevisiae deletion strains, locus YPL241C, strain CIN2, hits give low values 0.935 | S. cerevisiae deletion strains, locus YPR141C, strain kar3, hits give low values 0.923 | S. cerevisiae deletion strains, locus YPR167C, strain met16, hits give low values 0.93
active: S. cerevisiae deletion strains, locus YAL013W, strain DEP1, hits give low values 0.894 | S. cerevisiae deletion strains, locus YCL029C, strain bik1, hits give low values 0.858 | S. cerevisiae deletion strains, locus YDL035C, strain GPR1, hits give low values 0.844 | S. cerevisiae deletion strains, locus YDL074C, strain BRE1, hits give low values 0.632 | S. cerevisiae deletion strains, locus YDL101C, strain DUN1, hits give low values 0.862 | S. cerevisiae deletion strains, locus YDL134C, strain PPH21, hits give low values 0.798 | S. cerevisiae deletion strains, locus YDL192W, strain arf1, hits give low values 0.818 | S. cerevisiae deletion strains, locus YDR101C, strain arx1, hits give low values 0.865 | S. cerevisiae deletion strains, locus YDR162C, strain NBP2, hits give low values 0.489 | S. cerevisiae deletion strains, locus YDR318W, strain mcm21, hits give low values 0.746 | S. cerevisiae deletion strains, locus YDR388W, hits give low values 0.897 | S. cerevisiae deletion strains, locus YDR502C, strain sam2, hits give low values 0.815 | S. cerevisiae deletion strains, locus YEL061C, strain CIN8, hits give low values 0.879 | S. cerevisiae deletion strains, locus YER110C, hits give low values 0.855 | S. cerevisiae deletion strains, locus YER155C, strain BEM2, hits give low values 0.769 | S. cerevisiae deletion strains, locus YER167W, strain BCK2, hits give low values 0.687 | S. cerevisiae deletion strains, locus YGL086W, strain mad1, hits give low values 0.848 | S. cerevisiae deletion strains, locus YGL248W, strain PDE1, hits give low values 0.795 | S. cerevisiae deletion strains, locus YGR078C, strain PAC10, hits give low values 0.694 | S. cerevisiae deletion strains, locus YGR135W, strain pre9, hits give low values 0.787 | S. cerevisiae deletion strains, locus YGR229C, strain SMI1, hits give low values 0.538 | S. cerevisiae deletion strains, locus YGR252W, strain gcn5, hits give low values 0.718 | S. cerevisiae deletion strains, locus YHR030C, strain SLT2, hits give low values 0.704 | S. cerevisiae deletion strains, locus YHR079C, strain IRE1 (second series), hits give low values 0.8 | S. cerevisiae deletion strains, locus YHR094C, strain hxt1, hits give low values 0.917 | S. cerevisiae deletion strains, locus YHR129C, strain ARP1, hits give low values 0.795 | S. cerevisiae deletion strains, locus YIL066C, strain RNR3, hits give low values 0.851 | S. cerevisiae deletion strains, locus YIR030C, strain dcg1, hits give low values 0.86 | S. cerevisiae deletion strains, locus YJL095W, strain BCK1, hits give low values 0.386 | S. cerevisiae deletion strains, locus YJL134W, strain LCB3, hits give low values 0.919 | S. cerevisiae deletion strains, locus YJL168C, strain set2, hits give low values 0.926 | S. cerevisiae deletion strains, locus YJL187C, strain SWE1 (second series), hits give low values 0.817 | S. cerevisiae deletion strains, locus YJR043C, strain POL32, hits give low values 0.76 | S. cerevisiae deletion strains, locus YJR075W, strain HOC1, hits give low values 0.755 | S. cerevisiae deletion strains, locus YKL068W, hits give low values 0.924 | S. cerevisiae deletion strains, locus YKL085W, strain MDH1 (second series), hits give low values 0.923 | S. cerevisiae deletion strains, locus YKL085W, strain MDH1, hits give low values 0.923 | S. cerevisiae deletion strains, locus YKL190W, strain CNB1, hits give low values 0.874 | S. cerevisiae deletion strains, locus YKR001C, strain vps1, hits give low values 0.598 | S. cerevisiae deletion strains, locus YLR039C, strain RIC1, hits give low values 0.479 | S. cerevisiae deletion strains, locus YLR058C, strain SHM2, hits give low values 0.829 | S. cerevisiae deletion strains, locus YLR262C, strain YPT6, hits give low values 0.498 | S. cerevisiae deletion strains, locus YLR268W, strain sec22, hits give low values 0.784 | S. cerevisiae deletion strains, locus YLR330W, strain CHS5, hits give low values 0.82 | S. cerevisiae deletion strains, locus YLR342W, strain FKS1 (second series), hits give low values 0.563 | S. cerevisiae deletion strains, locus YLR418C, strain cdc73, hits give low values 0.471 | S. cerevisiae deletion strains, locus YML016C, strain PPZ1, hits give low values 0.905 | S. cerevisiae deletion strains, locus YML032C, strain rad52, hits give low values 0.696 | S. cerevisiae deletion strains, locus YML124C, strain tub3, hits give low values 0.918 | S. cerevisiae deletion strains, locus YMR078C, strain ctf18, hits give low values 0.808 | S. cerevisiae deletion strains, locus YMR223W, strain ubp8, hits give low values 0.807 | S. cerevisiae deletion strains, locus YMR263W, strain SAP30, hits give low values 0.823 | S. cerevisiae deletion strains, locus YMR307W, strain GAS1, hits give low values 0.56 | S. cerevisiae deletion strains, locus YNL067W, strain RPL9B, hits give low values 0.81 | S. cerevisiae deletion strains, locus YNL153C, strain GIM3, hits give low values 0.837 | S. cerevisiae deletion strains, locus YNL233W, strain BNI4, hits give low values 0.73 | S. cerevisiae deletion strains, locus YNL250W, strain rad50, hits give low values 0.876 | S. cerevisiae deletion strains, locus YNL271C, strain bni1, hits give low values 0.915 | S. cerevisiae deletion strains, locus YNL298W, strain CLA4, hits give low values 0.903 | S. cerevisiae deletion strains, locus YNL307C, strain MCK1, hits give low values 0.176 | S. cerevisiae deletion strains, locus YNL322C, strain KRE1, hits give low values 0.9 | S. cerevisiae deletion strains, locus YOL006C, strain TOP1, hits give low values 0.462 | S. cerevisiae deletion strains, locus YOL147C, strain pex11, hits give low values 0.662 | S. cerevisiae deletion strains, locus YOR136W, strain idh2, hits give low values 0.92 | S. cerevisiae deletion strains, locus YOR144C, strain elg1, hits give low values 0.911 | S. cerevisiae deletion strains, locus YOR184W, strain ser1, hits give low values 0.465 | S. cerevisiae deletion strains, locus YOR316C, strain cot1, hits give low values 0.916 | S. cerevisiae deletion strains, locus YPL055C, strain LGE1, hits give low values 0.712 | S. cerevisiae deletion strains, locus YPR119W, strain clb2, hits give low values 0.89 | S. cerevisiae deletion strains, locus YPR163C, strain tif3, hits give low values 0.451 | S. cerevisiae deletion strains, strain wtn01, hits give low values 0.807 | S. cerevisiae strains, strain wild type, hits give low values 0.838
